Test results reported in PubChem BioAssay (Tox21).
Records with an inconclusive call do not appear. Active and inactive are the calls of the source. The call rests on the fitted dose curve; in most records, active means well fitted cell-killing curve with a large enough effect in the repeat runs; inconclusive means weak or mixed curves, or effect the other way; inactive means no such curve, though single readings can be large or run the other way.

experiment: qHTS assay for identifying genotoxic compounds that show differential cytotoxicity against isogenic chicken DT40 cell lines with known DNA damage response pathways - Rev3 mutant cell line (AID 743014); details: chicken DT40 Rev3-/- viability, CellTiter-Glo, 40 h; series mostly up to 68.4 µM; activity, negative = cytotoxicity: at the top concentration; further: nearly all actives have a fitted effect of over 55% in size
Text: National Center for Advancing Translational Sciences [NCATS]
NIH Chemical Genomics Center [NCGC]
U.S. Environmental Protection Agency [EPA]
National Institutes of Environmental Health Sciences [NIEHS]
National Toxicology Program [NTP]
U.S. Food and Drug Administration [FDA]
DNA repair pathways play a critical role in cellular homeostasis by repairing DNA damage induced by endogenous processes and xenobiotics. Isogenic chicken DT40 cell lines deficient in different DNA repair pathways can be used to identify genotoxic compounds and aid in characterizing the nature of the DNA damage induced. Two DNA repair-deficient cell lines with disrupted genes, Rad54/Ku70 or Rev3, were used to screen the Tox21 10K compound library. Possible genotoxicity was based on the presence of a significant increase in cytotoxicity in one or more of the DNA repair-deficient cell lines compared to that observed in the parental DNA repair-proficient cell line. CellTiter Glo viability assay (Promega, Madison, WI) was used to measure cell viability in these cells after compound treatment. This assay includes the data from the Rev3 mutant cell line.
Tox21 Assay Protocol Summary:
300 DT40 mutant cells in 5 uL/well were dispensed into white, solid-bottom 1536-well plates using a Multidrop Combi (ThermoFisher Scientific, Waltham, MA) dispenser. After the assay plates were incubated at 37 C/5% CO2 for approximately 0.5 hour, 23 nL of compounds dissolved in DMSO, positive controls or DMSO only was transferred into the assay plate by a pintool work station (Kalypsys, San Diego, CA). The assay plates were incubated at 37 C/5% CO2 for 40 hours. After 5 uL per well of CellTiter-Glo reagent was added into each well of the assay plates, the plates were incubated for 30 min at room temperature and the luminescence intensity of the plates was measured using a ViewLux (PerkinElmer, Shelton, CT) plate reader.
On the % scale 0 is the no-effect control and ±100 the full control effect; potency means the concentration at half of the fitted maximal effect.

Compound	activity, negative = cytotoxicity	Potency
CC(=O)OC(C)c1ccccc1 (stereo not given)	10.5% (inactive)	
CCCOCCOCCOCCO	-4.7% (inactive)	
Cc1ccccc1C(=O)N1CC/C(=N\OS(=O)(=O)O)c2ccc(Cl)cc21	-9.16% (inactive)	
CCCCC(=O)N(C)C	11.9% (inactive)	
Cc1ccccc1N1CCN(CCc2nnc3n2CCCC3)CC1	-13.9% (inactive)	
NCCc1ccn[nH]1	20.4% [at 31.4 µM] (inactive)	
Cc1cc(C)cc([N+](=O)[O-])c1	3.97% [at 95 µM] (inactive)	
CC(C)C(=O)c1ccccc1	10.2% (inactive)	
CCCCCCCC/C=C\CCCCCCCC(=O)OC[C@@H](O)[C@H]1OC[C@H](O)[C@H]1O		inactive
CCCO	-8.92% (inactive)	
COc1ccc(/C=N/NC(=O)c2ccncc2)cc1OC	12% (inactive)	
CCCCOC(=O)C(C)OC(=O)CCC (stereo not given)	4.59% (inactive)	
CCOC(=O)C(C)(C)C	1.52% [at 95 µM] (inactive)	
CC(C)(CO)[C@@H](O)C(=O)NCCCO	-0.179% (inactive)	
CCCCC(C)C(=O)O (stereo not given)	5.18% (inactive)	
C1CCN2C[C@@H]3C[C@@H](CN4CCCC[C@@H]34)[C@H]2C1	-10.5% [at 31.4 µM] (inactive)	
CCCCC(CC)COC(=O)c1ccccc1 (stereo not given)	-29.5% (inactive)	
C[CH2][Ge]([Cl])([CH2]C)[CH2]C	-0.0907% [at 95 µM] (inactive)	
COC(OC)C(C)c1ccccc1 (stereo not given)	15.8% (inactive)	
C[C@H](CCC(=O)NCC(=O)O)[C@H]1CC[C@H]2[C@@H]3[C@H](O)C[C@@H]4C[C@H](O)CC[C@]4(C)[C@H]3C[C@H](O)[C@]12C	3.39% (inactive)	

Compound	activity, negative = cytotoxicity	Potency
CCOc1ccc(NC(=O)OC(C)C)cc1OCC		61.1 µM (active)
C1=CCC(c2ccccc2)CC1 (stereo not given)		30.6 µM (active)
CO[Si](CCCS)(OC)OC	4.12% (inactive)	
CCCCC(CC)C(=O)OC(C)C (stereo not given)	-3.07% (inactive)	
O=C(O)CCNC(=O)c1ccccc1	3.34% (inactive)	
NS(=O)(=O)c1cc2c(cc1Cl)NC(CC1CCCC1)NS2(=O)=O (stereo not given)	12.5% [at 31.4 µM] (inactive)	
O=C(O)C(=O)Nc1cccc(-c2nn[nH]n2)c1	11.3% (inactive)	
CCC(C)N (stereo not given)	-1.24% (inactive)	
O=S(=O)(O)SSS(=O)(=O)O	-18.3% (inactive)	
N#CCCOCCOCCC#N		61.1 µM (active)
CCNC(=O)/C=C/c1cccc(Br)c1	9.02% (inactive)	
CCCCC[Si](OCC)(OCC)OCC	0.384% (inactive)	
CCCCOC(=O)[C@@H](C)Oc1ccc(Oc2ccc(C(F)(F)F)cn2)cc1	-4.63% [at 95 µM] (inactive)	
CCOC(=O)CCCCCCCCC(=O)OCC		61.1 µM (active)
CCNC(=O)NCCCOc1cccc(CN2CCCCC2)c1	-12.6% (inactive)	
O=C(O)c1ccccc1C(=O)OCc1ccccc1	-10.8% (inactive)	
CCOC(=O)OCC/C(SC(=O)OCC)=C(\C)N(C=O)Cc1cnc(C)nc1N	2.55% (inactive)	
CNC(=O)NC	4.7% [at 95 µM] (inactive)	
CC(C)c1ccccc1O	-8.49% (inactive)	
CCCCOC(=O)C(=O)OCCCC	4.19% (inactive)	
